Inconclusive results are not listed. A call without a number means that no potency is given here. Active and inactive are the calls of the source. The call rests on the fitted dose curve; in most records, active means well fitted inhibition curve with a large enough effect in the repeat runs; inconclusive means weak or mixed curves; inactive means no such curve, though single readings can be large or run the other way.
target: Cytochrome P450 2C19 (Homo sapiens) (UniProt P33261); assay: Cytochrome P450 Family 2 Subfamily C Member 19 (CYP2C19) small molecule antagonists: luciferase reporter qHTS assay (AID 1671197); conditions: P450-Glo CYP2C19 enzyme, luciferin luminescence, 1 h; series mostly up to 115 µM; further: nearly all actives have a fitted effect of over 65% in size
Method in brief: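 Luminescent readout of CYP2C19 activity: luciferin product detected 20 min after adding detection reagent. Before that, compound and enzyme-substrate mix preincubated 10 min at room temperature; NADPH-regenerating system started a 1 h, 37C reaction. Ketoconazole as positive control.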
Potency means the concentration at half of the fitted maximal effect.

Sequence of Cytochrome P450 2C19 (Homo sapiens) (P33261 whole entry, looked up): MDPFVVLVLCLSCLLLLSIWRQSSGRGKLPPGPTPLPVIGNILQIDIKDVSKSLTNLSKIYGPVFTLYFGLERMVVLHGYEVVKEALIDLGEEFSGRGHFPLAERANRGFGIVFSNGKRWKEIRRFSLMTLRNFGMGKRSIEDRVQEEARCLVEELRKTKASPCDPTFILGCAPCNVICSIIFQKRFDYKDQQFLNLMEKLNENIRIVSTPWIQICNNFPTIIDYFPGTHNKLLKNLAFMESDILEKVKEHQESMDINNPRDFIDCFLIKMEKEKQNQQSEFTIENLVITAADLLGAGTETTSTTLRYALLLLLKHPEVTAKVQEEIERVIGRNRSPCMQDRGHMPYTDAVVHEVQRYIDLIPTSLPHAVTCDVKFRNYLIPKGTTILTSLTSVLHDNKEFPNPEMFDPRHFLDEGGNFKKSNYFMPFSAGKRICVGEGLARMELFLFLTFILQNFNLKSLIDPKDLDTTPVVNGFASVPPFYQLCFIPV

Compound	Potency
CC/C=C\C/C=C\C/C=C\CCCCCCCC(=O)OCC	64.8 µM (active)
CC1CCCO1 (stereo unspecified)	inactive
CCC1CCC(CCC(=O)O)C1 (stereo unspecified)	40.8 µM (active)
COc1ccc(CCN(C)CCCN2CCc3cc(OC)c(OC)cc3CC2=O)cc1OC	inactive
Cc1cn([C@H]2C[C@H](F)[C@@H](CO)O2)c(=O)[nH]c1=O	inactive
Cc1ccccc1S(N)(=O)=O	inactive
CCSC(=O)N(CC)CC	inactive
C=C(C)c1ccccc1	inactive
Oc1ccc2c(c1)Cc1ccccc1-2	28.3 µM (active)
CC1CCc2nccnc21 (stereo unspecified)	inactive
CCCCCCCC/C=C/C(=O)O	inactive
CCOC(=O)N1CCC(Nc2ccc(Cl)cc2N)CC1	4.36 µM (active)
CC(=O)Oc1cccc(O)c1	inactive
COC(=O)C1=C(C)NC(C)=C(C(=O)OC(C)(C)CN(C)CCC(c2ccccc2)c2ccccc2)C1c1cccc([N+](=O)[O-])c1 (stereo unspecified)	1.38 µM (active)
O=C(O)c1cc(Cl)cc(Cl)c1O	inactive
CCN(CC)CCNC(=O)c1cc(Cl)c(N)cc1OC	inactive
CNC1CCCN(c2c(F)cc3c(=O)c(C(=O)O)cn(C4CC4)c3c2OC)C1 (stereo unspecified)	inactive
CCOc1ncc(F)c(=O)[nH]1	inactive
CCCC(=O)OC(=O)CCC	inactive

Compound	Potency
CCOCCC(=O)OCC	inactive
CCCCCCCC/C=C\CCCCCCCC(=O)OCCO	52.9 µM (active)
C=CC(=O)NC(C)C	inactive
CCCCCCCCCCCC(=O)OCC(O)CO (stereo unspecified)	79.6 µM (active)
O=C(Oc1ccccc1)c1ccc2ccccc2c1O	79.6 µM (active)
CCCCCCCC(=O)Oc1c(Br)cc(C#N)cc1Br	35.5 µM (active)
COc1ccc(C)cc1	79.6 µM (active)
C=Cc1ccc(OC(C)=O)cc1	inactive
CC1C(C)(C)C2=C(C(=O)CCC2)C1(C)C (stereo unspecified)	inactive
CCCCCCOC(=O)CCCCC	inactive
CCCCCCCCCCCCCCCCCC(=O)OCC(CC)CCCC (stereo unspecified)	inactive
C[C@@H]1[C@H](O)[C@@H](C)/C=C/C=C\C=C\C=C\C=C\C=C\C=C\[C@H](O[C@@H]2O[C@H](C)[C@@H](O)[C@H](N)[C@@H]2O)C[C@@H]2O[C@](O)(C[C@@H](O)C[C@@H](O)[C@H](O)CC[C@@H](O)C[C@@H](O)CC(=O)O[C@H]1C)C[C@H](O)[C@H]2C(=O)O (stereo in doubt)	inactive
CNS(=O)(=O)c1cc(C(=O)N2CCC(CCN3C4CCC3CC(n3c(C)nc5ccccc53)C4)(c3cccc(F)c3)CC2)c(Cl)cc1F (stereo unspecified)	63.3 µM (active)
CC(=O)OCCC1CCCCC1	inactive
CC(=O)OC(C)C[N+](C)(C)C (stereo unspecified)	inactive
O=P(O)(O)Oc1ccccc1	inactive
COC(C)(C)OC	69 µM (active)
NC(=O)c1ccccc1[N+](=O)[O-]	inactive
C1=CCC2CC=CC2C1 (stereo unspecified)	70.9 µM (active)

target: Cytochrome P450 2C9 (Homo sapiens) (UniProt P11712); assay: Cytochrome P450 Family 2 Subfamily C Member 9 (CYP2C9) small molecule antagonists: luciferase reporter qHTS assay (AID 1671198); conditions: P450-Glo CYP2C9 enzyme assay, luciferin luminescence; series mostly up to 115 µM; further: nearly all actives have a fitted effect of over 50% in size
Method in brief: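 P450-Glo proluciferin substrate with CYP2C9 enzyme; 10 min RT preincubation, then NADPH regeneration 1 h at 37C; luciferin detection reagent 20 min RT, luminescence in relative luminescence units.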

Sequence of Cytochrome P450 2C9 (Homo sapiens) (P11712 whole entry, looked up): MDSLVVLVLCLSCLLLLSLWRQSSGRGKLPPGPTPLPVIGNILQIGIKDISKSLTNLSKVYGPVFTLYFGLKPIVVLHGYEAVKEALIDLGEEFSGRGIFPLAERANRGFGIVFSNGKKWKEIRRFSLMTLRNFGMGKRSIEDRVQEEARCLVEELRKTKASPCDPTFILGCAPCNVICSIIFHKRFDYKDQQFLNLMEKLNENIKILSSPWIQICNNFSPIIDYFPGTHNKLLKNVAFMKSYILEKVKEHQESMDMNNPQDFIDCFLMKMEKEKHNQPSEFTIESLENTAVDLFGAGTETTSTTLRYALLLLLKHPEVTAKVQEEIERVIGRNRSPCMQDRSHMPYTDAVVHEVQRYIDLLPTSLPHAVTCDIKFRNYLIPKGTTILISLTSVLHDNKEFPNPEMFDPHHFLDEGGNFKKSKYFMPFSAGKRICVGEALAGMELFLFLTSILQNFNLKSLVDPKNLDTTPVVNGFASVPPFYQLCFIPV

Compound	Potency
CC/C=C\C/C=C\C/C=C\CCCCCCCC(=O)OCC	40.9 µM (active)
CC1CCCO1 (stereo unspecified)	inactive
CCC1CCC(CCC(=O)O)C1 (stereo unspecified)	36.4 µM (active)
COc1ccc(CCN(C)CCCN2CCc3cc(OC)c(OC)cc3CC2=O)cc1OC	inactive
Cc1cn([C@H]2C[C@H](F)[C@@H](CO)O2)c(=O)[nH]c1=O	inactive
Cc1ccccc1S(N)(=O)=O	inactive
CCSC(=O)N(CC)CC	inactive
C=C(C)c1ccccc1	inactive
Oc1ccc2c(c1)Cc1ccccc1-2	35.6 µM (active)
CC1CCc2nccnc21 (stereo unspecified)	inactive
CCCCCCCC/C=C/C(=O)O	inactive
CCOC(=O)N1CCC(Nc2ccc(Cl)cc2N)CC1	8.71 µM (active)
CC(=O)Oc1cccc(O)c1	inactive
COC(=O)C1=C(C)NC(C)=C(C(=O)OC(C)(C)CN(C)CCC(c2ccccc2)c2ccccc2)C1c1cccc([N+](=O)[O-])c1 (stereo unspecified)	2.45 µM (active)
O=C(O)c1cc(Cl)cc(Cl)c1O	28.3 µM (active)
CCN(CC)CCNC(=O)c1cc(Cl)c(N)cc1OC	inactive
CNC1CCCN(c2c(F)cc3c(=O)c(C(=O)O)cn(C4CC4)c3c2OC)C1 (stereo unspecified)	inactive
CCOc1ncc(F)c(=O)[nH]1	inactive
CCCC(=O)OC(=O)CCC	inactive

Compound	Potency
CCOCCC(=O)OCC	inactive
CCCCCCCC/C=C\CCCCCCCC(=O)OCCO	18.8 µM (active)
C=CC(=O)NC(C)C	inactive
CCCCCCCCCCCC(=O)OCC(O)CO (stereo unspecified)	39.9 µM (active)
O=C(Oc1ccccc1)c1ccc2ccccc2c1O	12.6 µM (active)
CCCCCCCC(=O)Oc1c(Br)cc(C#N)cc1Br	39.8 µM (active)
COc1ccc(C)cc1	inactive
C=Cc1ccc(OC(C)=O)cc1	inactive
CC1C(C)(C)C2=C(C(=O)CCC2)C1(C)C (stereo unspecified)	inactive
CCCCCCOC(=O)CCCCC	inactive
CCCCCCCCCCCCCCCCCC(=O)OCC(CC)CCCC (stereo unspecified)	inactive
C[C@@H]1[C@H](O)[C@@H](C)/C=C/C=C\C=C\C=C\C=C\C=C\C=C\[C@H](O[C@@H]2O[C@H](C)[C@@H](O)[C@H](N)[C@@H]2O)C[C@@H]2O[C@](O)(C[C@@H](O)C[C@@H](O)[C@H](O)CC[C@@H](O)C[C@@H](O)CC(=O)O[C@H]1C)C[C@H](O)[C@H]2C(=O)O (stereo in doubt)	inactive
CNS(=O)(=O)c1cc(C(=O)N2CCC(CCN3C4CCC3CC(n3c(C)nc5ccccc53)C4)(c3cccc(F)c3)CC2)c(Cl)cc1F (stereo unspecified)	17.8 µM (active)
CC(=O)OCCC1CCCCC1	inactive
CC(=O)OC(C)C[N+](C)(C)C (stereo unspecified)	inactive
O=P(O)(O)Oc1ccccc1	inactive
COC(C)(C)OC	inactive
NC(=O)c1ccccc1[N+](=O)[O-]	inactive
C1=CCC2CC=CC2C1 (stereo unspecified)	inactive
